High-throughput results from PubChem BioAssay.
Most compounds without a hit are left out; they make up all but 3.3% or so of the library.
Sm TGR inh: S. mansoni TGR enzyme inhibition; 3% of 360,000 active; Potency, µM (doses to about 114 µM), inactives show at the highest dose activity change, negative = inhibition, usual class: inhibitors; purified TGR, DTNB reduction, TNB absorbance 405 nm; Q962Y6; also: nearly all actives have a fitted effect of over 60% in size
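TGR 20 nM + NADPH 100 uM (dispensed conc.), cpd preinc 15 min RT; start with NADPH (500 uM addition) then DTNB (15 mM addition). Kinetic TNB absorbance, 405 nm filter. Four-parameter Hill fit across titration.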
TbPYK inhibitor: blocks Trypanosoma brucei pyruvate kinase | TbPYK enzyme, Kinase-Glo Plus ATP luminescence, 45 min | Potency, µM (series often up to 76.8 µM), for inactives: top-dose activity, negative = inhibition, hits mostly inhibitors | 0.12% of 410,000 active; also: nearly all actives have a fitted effect of over 50% in size
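Quantitative HTS: titrated library compounds versus trypanosomal pyruvate kinase in TEA buffer (pH 7.2) containing KCl, MgCl2, BSA and Tween-20. Reactions were initiated with ADP, 130 uM final. Kinase-Glo Plus luminescence was read after 45 min at RT.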
RE007 growth inh: less growth of the S. pombe RE007 Vpr strain. S. pombe RE007 Vpr strain, BacTiter-Glo ATP luminescence, 24 h. Potency, µM (titrated, usually from 92.2 µM), for the others: at the top dose activity change, negative = less growth, actives largely listed as inhibitors. 0.21% of 360,000 active; active = well fitted falling curve with a large enough effect; inconclusive = small, poorly fitted or top-dose-only effect; inactive = no such curve, though single readings can be large or run the other way; also: nearly all actives have a fitted effect of over 50% in size
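Fission yeast RE007 carrying one integrated HIV-1 vpr copy, seeded at OD 0.01 in PMG+AL medium with 23 nL pinned compound. Grown 24 h at 30 degrees; viability read by BacTiter-Glo luminescence after 5 min.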
LmPK inhibitor: blocks Leishmania mexicana pyruvate kinase activity. Potency, µM (series often up to 57.5 µM), for the others: at the top dose activity change, negative = inhibition, most hits filed as inhibitors. purified LmPK, Kinase-Glo ATP luminescence, 1 h. 0.37% of 290,000 active. AID 1721
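qHTS format; LmPK 0.1 nM; substrates PEP 0.5 mM and ADP 0.1 mM. One-hour room-temperature incubation, then coupled luciferase luminescence; 0.5 nM enzyme wells mark activation.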
Giardia FBPA inh: inhibitors of Giardia lamblia fructose-1,6-bisphosphate aldolase; A8B2U2; purified Giardia FBPA; Potency, µM (highest dose often 59.6 µM), for inactives: at the top dose activity, negative = inhibition, hits mostly inhibitors; 0.71% of 290,000 active; AID 2451; also: nearly all actives have a fitted effect of over 55% in size
Target sequence (A8B2U2 whole entry, looked up): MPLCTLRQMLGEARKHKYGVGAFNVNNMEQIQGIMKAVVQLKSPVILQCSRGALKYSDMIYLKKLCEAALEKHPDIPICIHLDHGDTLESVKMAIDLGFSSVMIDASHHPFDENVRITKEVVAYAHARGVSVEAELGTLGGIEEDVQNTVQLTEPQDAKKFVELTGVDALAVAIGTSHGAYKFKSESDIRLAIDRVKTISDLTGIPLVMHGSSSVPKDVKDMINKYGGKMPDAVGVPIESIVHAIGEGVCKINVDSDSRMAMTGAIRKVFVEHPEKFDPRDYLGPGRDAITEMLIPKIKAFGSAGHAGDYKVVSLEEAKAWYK
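Giardia FBPA (40 nM reagent) was preincubated 10 min at RT with compound (up to 57.5 uM final), then substrate plus GAPDH/TPI/NAD/arsenate coupling system with diaphorase/resazurin was added; resorufin fluorescence (525/598 nm) was read after 20 min.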
The depositor's hits bear a star; ? = inconclusive; . = not tested or not shown; ! = not active in a repeat; [ ] = remark or other dose. Unless noted, calls follow the shape of the dose curve; as a rule, active = well fitted curve in the direction sought with a large enough effect; inconclusive = small, poorly fitted or top-dose-only effect, or another doubt; inactive = no such curve, though single readings can be large; an effect the other way counts as inactive or inconclusive. % is scaled to controls: 0 for no effect and ±100 for the full control effect; potency is read from the fitted curve at half-maximal effect.

SMILES	Sm TGR inh	TbPYK inhibitor	RE007 growth inh	LmPK inhibitor	Giardia FBPA inh
Nc1ccc(-c2cc3ccccc3oc2=O)cc1	-11.1%	-3.5%	-20.6%	5.1%	-0.9%
Cn1c(=S)c2[nH]c(SCCN)nc2n(C)c1=O	.	-11.3%	-18.7%	.	.
COc1cccc(CN2CCNC(=O)C2CC(=O)NC2CCCC2)c1OC (configuration not stated)	?	1.7%	2.2%	-3.2%	0.5%
COc1ccc(C2=NOC(C(=O)Nc3ccc4c(c3)OCCO4)C2)cc1OC (configuration not stated)	31.6µM*	2.8%	13.1%	-5.4%	4.8%
c1ccc(-c2ccc(-c3ccccn3)nn2)nc1	0.0%	.	.	14.1µM*	?
COc1ccc2c(c1)CCc1c(C(=O)Nc3c(C)nn(Cc4ccccc4)c3C)noc1-2	89.1µM*!	-3.1%	-1.9%	8.8%	-7.1%
CC(C)(C)c1cc(/C=C2\NC(=O)NC2=O)cc(C(C)(C)C)c1O	1.12µM*	-4.6%	-1.5%	-2.6%	11.7%
O=C(CC1C(=O)N(c2ccc(F)cc2)C(=O)N1Cc1ccc2c(c1)OCO2)Nc1ccc(F)cc1 (configuration not stated)	-2.0%	1.1%	.	.	.
Cc1oc(-c2ccccc2F)nc1CS(=O)CC(=O)NC1CCCCC1 (configuration not stated)	31.6µM*	-0.1%	-8.0%	-0.6%	10.8%
Cc1csc(C(=O)O)c1NC(=O)c1ccc(F)cc1	89.1µM*	3.8%	3.9%	0.8%	4.5%
Cc1cccc(-c2nnn3c2nc(NCc2ccc4c(c2)OCO4)c2ccccc23)c1	-1.2%	2.7%	.	.	.
COc1cccc(/C(O)=C2/C(=O)C(=O)N(Cc3ccco3)C2c2ccncc2)c1 (configuration not stated)	28.2µM*	6.4%	-1.7%	8.4%	-13.1%
N#Cc1nc(COc2ccc(-c3ccccc3)cc2)oc1NCCCN1CCOCC1	-8.7%	-4.7%	2.1%	4.1%	-5.2%
CCOC(=O)c1sc(C)c2c1NC(C)(c1ccccc1)NC2=O (configuration not stated)	-12.5%	1.3%	2.9%	2.4%	-2.7%
S=c1[nH]nc(-c2ccccc2)n1Cc1ccccc1	8.8%	?	4.2%	10µM*	6.1%
Cc1nn(-c2ccc(Cl)cc2)c(=O)c2ccccc12	.	-2.8%	-7.4%	1.3%	1.4%
CCOC(=O)c1sc(NC(=O)c2nc(SC)ncc2Cl)c(C(=O)OCC)c1C	-2.0%	0.2%	.	.	.
Cc1cc(-c2nc(C)c(-c3nnc(SCC(=O)Nc4cc(Cl)cc(Cl)c4)n3C)s2)no1	-8.9%	7.2%	-14.3%	-2.3%	3.7%
Cc1ccc(S(=O)(=O)/N=C2\C(=O)c3ccccc3C([O-])=C2n2cc[n+](CCC(C)C)c2)cc1	-18.3%	-5.6%	-10.0%	-5.8%	-25.1%
COc1ccc(C(=O)OCCCc2cc3ccccc3c(=O)o2)cc1	50.1µM*	1.7%	1.1%	.	.
O=C(NCCn1cc(SCc2ccc(Br)cc2)c2ccccc21)c1cccs1	2.0%	1.7%	.	.	.
O=C(/C=C/c1ccco1)Nc1sc2c(c1C(=O)O)CCC2	39.8µM*	-8.0%	-26.3%	-9.9%	-4.8%[12.9 µM]
O=C1CSC(c2cn(-c3ccccc3)nc2-c2cc3ccccc3oc2=O)N1Cc1ccco1 (configuration not stated)	22.4µM*	2.5%	-13.6%	1.1%	-6.3%
O=C(O)c1ccc(NC(=S)NC(=O)c2cncc(Br)c2)cc1	11.2µM*	-3.8%	-4.6%	-2.4%	?
COC(=O)CN1C(=O)[C@H]2[C@@H](c3ccc(C)o3)N3C(=O)CN(Cc4ccccc4)C(=O)[C@@]3(Cc3ccccc3)[C@H]2C1=O	?	-14.3%	11.8%	-1.7%	3.5%
SMILES	Sm TGR inh	TbPYK inhibitor	RE007 growth inh	LmPK inhibitor	Giardia FBPA inh
Cc1ccc(-n2c(-c3ccccc3)n[nH]c2=S)c(C)c1	2.1%	11.2µM*	21.6%	-1.5%	16.6%
O=C(CSCc1ccccc1)N=Nc1c(O)[nH]c2ccccc12	3.4%	-2.7%	8.0%	-1.0%	-11.4%
Cc1ccc(-n2c(-c3ccccc3)c[nH]c2=S)cc1	0.8%	?	2.6%	?	1.1%
Cc1ccc(OCC(=O)Nc2cc3nn(-c4ccccc4)nc3cc2C)cc1	0.8%	3.7%	.	.	.
Cc1nc(CCNC(=O)CC2C(=O)NCCN2Cc2ccc(F)cc2)sc1C (configuration not stated)	20µM*	-3.7%	-5.1%	3.0%	-22.9%
Cn1cnc([N+](=O)[O-])c1Oc1cccc(O)c1	31.6µM*	-2.6%	-16.0%	-5.8%	5.9%
O=C(Cc1cccc2ccccc12)Nc1nnc(-c2cccc([N+](=O)[O-])c2)s1	-8.6%	3.3%	-6.9%	3.1%	5.1%
O=C(N[C@@H](Cc1ccc(O)cc1)C(=O)O)c1cccnc1	50.1µM*	-0.5%	0.6%	-2.9%	4.9%
CC(C)Oc1ccc(C(=O)CCN2CCOCC2)cc1	.	-15.1%	?	.	.
O=C1CN(C(=O)COC(=O)/C=C/c2ccco2)c2ccccc2N1	?	-5.5%	25.2%	-4.9%	-3.3%
Cc1cc(C(=O)Nc2ccc(N3CCOCC3)cc2)c2ccccc2n1	4.0%	-5.5%	32.1%	-3.4%	-4.1%
CCNc1oc(-c2ccc(OC)cc2)nc1S(=O)(=O)c1ccc(Br)cc1	-28.6%	-0.7%	-7.6%	1.0%	-3.0%
CCCN(CCC)Cc1cc(=O)oc2cc(C)ccc12	.	4.1%	-14.6%	.	.
CCC(/C=C1\Oc2ccc(OC)cc2N1C)=C\c1sc2ccccc2[n+]1CCCS(=O)(=O)[O-]	.	-27.8%	-2.8%	.	.
Cc1cc(-c2ccc(N=Nc3ccc4c(S(=O)(=O)O)cc(S(=O)(=O)O)c(N)c4c3O)c(C)c2)ccc1N=Nc1ccc2c(S(=O)(=O)O)cc(S(=O)(=O)O)c(N)c2c1O	.	?	.	.	22.3µM*
COc1ccc(C(=O)N/N=C\c2coc3ccccc3c2=O)cc1	?	-6.4%	-1.8%	?	-1.7%
COc1ccccc1C(=O)N(Cc1cccs1)C1CCS(=O)(=O)C1 (configuration not stated)	7.0%	-0.9%	-3.2%	3.0%	9.3%
Cc1ccc(-c2n[nH]c(=S)n2/N=C/c2ccc(C)o2)cc1	-3.6%	2.51µM*	7.5%	-12.9%	8.1%
CCCOc1ccc(C(=O)CCN2CCN(C(=O)OCC)CC2)cc1	100µM*	-17.3%	31.6µM*	-2.9%	-2.0%
CCN(c1ccccc1C)S(=O)(=O)c1nnc(NC(=O)c2ccco2)s1	20µM*!	0.0%	-9.4%	-2.4%	.
c1ccc(Cn2c(-c3ccco3)nc3nc4ccccc4nc32)cc1	?	7.9%	-4.8%	?	-13.2%
CCOc1ccc(N2C(=O)NC(=O)/C(=C/c3cnc(SC)nc3)C2=O)cc1	8.91µM*	?	-13.7%	11.2%	8.7%
Cc1ccc(NC(=O)/C=C/c2ccco2)cc1F	14.1µM*	-3.4%	.	.	.
CCCCc1n[nH]c(=S)n1Cc1ccc(Cl)cc1	-2.0%	10µM*	-1.7%	?	1.0%
Cc1nc(-c2coc3cc(O)c(C)cc3c2=O)cs1	-12.8%	-9.3%	-25.9%	7.08µM*	-6.3%
CC(Nc1ccc(N2CCOCC2)cc1)C(=O)N1c2ccccc2CC1C (configuration not stated)	79.4µM*	?	-19.4%	-8.6%	?
O=C(NNC(=S)NC(=O)c1ccc(Br)cc1)c1ccc([N+](=O)[O-])cc1	100µM*	-10.3%	18.7%	15.2%	?
O=C(NCc1ccco1)C12CC3CC(C1)CC(C(=O)NCc1ccco1)(C3)C2	39.8µM*	-4.7%	4.2%	-0.1%	1.5%
